Compound activity as filed in PubChem.
This is a sample that favours compounds with a hit; in the whole collection about 20% have one here.
Pf growth 48h – Primary qHTS for delayed death inhibitors of the malarial parasite plastid, 48 hour incubation | P. falciparum luciferase growth in erythrocytes, 48 h | Potency, µM (doses to about 28.7 µM), for the others: top-dose activity change, negative = inhibition, usual class: inhibitors | actives 5.9% (n = 310,000) | AID 504832, 2011; also: potency is read from the fitted curve at half-maximal effect; % is scaled to controls: 0 for no effect and ±100 for the full control effect
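In quantitative HTS format, infected erythrocytes bearing luciferase-reporter parasites were treated for a single generation at 37 C. Luminescence after adding detection reagent served as the growth measure.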
Pf growth 96h – Primary qHTS for delayed death inhibitors of the malarial parasite plastid, 96 hour incubation; actives 6.9% (n = 320,000); Potency, µM (titrated, usually from 28.7 µM), for inactives: at the top dose activity change, negative = inhibition, actives largely listed as inhibitors; P. falciparum luciferase reporter growth, 96 h; also: potency is read from the fitted curve at half-maximal effect; % is scaled to controls: 0 for no effect and ±100 for the full control effect
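Delayed-death screen, second-generation endpoint: infected erythrocytes, 2% hematocrit, 0.05% parasitemia final; 96 hours at 37 C, 5% CO2; luciferase detection reagent; luminescence decrease equals reduced growth.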
HCMV antiviral – qHTS Assay for inhibitors of the human cytomegalovirus (HCMV). activity change, negative = inhibition, % at 57.5 µM. actives 4.5% (n = 410,000). AID 1259415, 2018. HFF cells, HCMV-luciferase reporter, 72 h; hits give low values; in the data active = activity change below about -60%; inconclusive = no clear call, values can overlap the other calls; inactive = above about -39%; also: % is scaled to controls: 0 for no effect and ±100 for the full control effect
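Human foreskin fibroblasts infected with luciferase-reporter HCMV at MOI 1 PFU/cell, compounds at two doses. Luciferase measured 72 h post infection; normalized to buffer-only basal and Salinomycin (10uM) controls.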
Shiga toxin inh – A qHTS for Small Molecule Inhibitors of Shiga Toxin. Vero cells, Shiga toxin protein synthesis inhibition reporter. inhibition, % at 38.7 µM. actives 9.2% (n = 290,000). AID 2315, 2010; in the data active = inhibition mostly above about 28%, no sharp cut-off; inactive = mostly below about 43%; also: 0% is about no effect
Cycloheximide cs – Cycloheximide Counterscreen for Small Molecule Inhibitors of Shiga Toxin; cell reporter, cycloheximide protein synthesis inhibition counterscreen; max response, %; actives 12% (n = 300,000); in the data active = max response mostly above about 13%, no sharp cut-off; inactive = mostly below about 14%; also: read at 38.3 µM for the half of the compounds with a filed dose; 0% is about no effect
Starred values were filed as active, the others as inactive; i = inactive; ? = inconclusive; . = not tested or not shown; + = active, no number; [ ] = remark or other dose. Unless noted, calls follow the shape of the dose curve; as a rule, active = well fitted inhibition curve with a large enough effect; inconclusive = small, poorly fitted or top-dose-only effect, or another doubt; inactive = no such curve, though single readings can be large or run the other way.

SMILES | Pf growth 48h | Pf growth 96h | HCMV antiviral | Shiga toxin inh | Cycloheximide cs
Cc1ccc2c(c1)C(=O)C1(O)CCN(c3ccccc3)C1=N2 (centres undefined) | . | . | . | 47 | 36*
Cc1ccc(-c2c3c(nc4sc(C(N)=O)c(N)c24)CCCC3)o1 | -7% | -11% | -24 | -3 | -4
Cc1ccc(NS(=O)(=O)Cc2ccccc2)nc1 | 110% | -3% | 1 | 56* | 25*
O=S(=O)(Nc1cccc(-c2nc3cccnc3s2)c1)c1cccs1 | 40% | 45% | 2 | 50* | 18*
COc1ccc(-c2cc(-c3c(O)c(OC)c4occc4c3OC)[nH]n2)cc1OC | ? | 0%[5.75 µM] | 20 | 25 | 23*
COc1ccc(CNC(=O)COC(=O)c2nc3nc(C)cc(C)n3n2)cc1 | ? | ? | -9 | . | .
Cc1cc(=O)oc2cc(OCC(O)Cn3ccnc3)ccc12 (centres undefined) | 38% | 0% | 1 | . | -1
CCOC(=O)C1=C(C)N=c2s/c(=C\c3ccc(C(=O)O)cc3)c(=O)n2C1c1ccc(OC)cc1OC (centres undefined) | . | . | 3 | . | .
O=C(NCC1CCCCC1)c1cccc([N+](=O)[O-])c1 | 5.2µM* | ? | -2 | 11 | -2
N=c1c(C(=O)NCCc2ccccc2)cc2c(=O)n3ccccc3nc2n1Cc1ccco1 | 2.3µM* | 56% | ? | 33 | -5
C(=C\c1nc(N2CCCC2)c2ccccc2n1)/c1ccccc1 | 31% | 0% | -72* | -3 | 1
CC1=C(C(=O)OC(C)C)C(c2ccc(Cl)cc2)n2c(s/c(=C\c3ccc(OCC(=O)O)cc3)c2=O)=N1 (centres undefined) | 12µM* | 7.4µM* | 7 | -4 | -2
CCCCNC(=O)/C(C#N)=C/c1ccc2c(c1)OCCO2 | -2% | -18% | ? | 50* | 47*
CCC1Oc2ccccc2N(CC(=O)NCc2cc(OC)ccc2OC)C1=O (centres undefined) | . | . | -24 | . | .
CCOc1ccc(S(=O)(=O)N2CCCC(C(=O)NCc3ccco3)C2)cc1 (centres undefined) | -6% | 6% | 12 | 0 | -1
Cc1nc2ccc(NC(=S)NC3CCCCC3)cc2nc1C | 143% | ? | -29 | 102* | 42*
O=C(c1cccnc1)C1CCCN(Cc2nc(Cc3ccccc3)no2)C1 (centres undefined) | ? | 0% | 2 | 22 | -1
COc1ccc(CCNC(=O)CSc2nnc(Cc3cccn3C)n2C)cc1OC | -1% | ? | 5 | 15 | 7
O=C(Nc1ccc2c(c1)CCC2)c1cccs1 | -26% | -19% | 13 | 62* | 54*
CCOC(=O)N1CCc2[nH]c3ccc(C)cc3c2C1 | 10% | -17% | -15 | -4 | 6
COc1ccccc1CNc1nc(NCc2cccc(OC)c2OC)c2sccc2n1 | . | . | -83* | . | .
COc1cc2cc(C(c3nnnn3C(C)(C)C)N3CCc4ccccc43)c(=O)[nH]c2cc1OC (centres undefined) | ? | ? | 17 | -16 | -1
O=C(O)c1cc(-c2ccc3c(c2)OCO3)nc2ccc(Br)cc12 | 22% | 15% | ? | 24 | 15
Cc1ccccc1NC(=O)COc1ccc2c(c1)OC(C)(C)CC2=O | 79% | 40% | -24 | 34* | 38*
Cc1ccc(-n2ncc(C(=O)N3CCN(C4CCCCC4)CC3)c2C2CCN(C(=O)OC(C)(C)C)CC2)cc1 | . | . | 6 | . | .
SMILES | Pf growth 48h | Pf growth 96h | HCMV antiviral | Shiga toxin inh | Cycloheximide cs
CN(C(=O)c1cc2c(=O)n3ccccc3nc2n1C)C1CCCCC1 | 103% | -22% | 75 | 105* | 62*
Cc1ccc(C23CC4CC(CC(C(N)=O)(C4)C2)C3)cc1 | 30% | ? | 50 | -11 | -3
CCC(=O)Nc1nc(-c2ccc3c(c2)OCCO3)cs1 | 98% | 187% | 61 | + | 31*
CCc1ccccc1NC(=O)NNS(=O)(=O)c1cc(C)ccc1C | 15% | -10% | -1 | -12 | -3
CCN(CC(=O)Nc1c(F)cccc1F)C(=O)c1ccc(NC(=O)CC2SC(N3CCCC3)=NC2=O)cc1 (centres undefined) | 0% | 13µM* | -4 | . | .
Cc1ccc(C(=O)c2oc3ccccc3c2NC(=O)c2cc(-c3ccccc3)on2)cc1 | . | . | -7 | . | .
CCCCN(C)CCCNC(=O)c1cn(CC)c2ccc(S(=O)(=O)N3CCOCC3)cc2c1=O | ? | ? | -15 | 20 | 2
CCOc1ccc(-n2cc(C(=O)c3cc(Cl)ccc3O)cc(C#N)c2=O)cc1 | -26% | ? | -17 | -8 | 1
COc1cc(NS(=O)(=O)c2ccc(NC(=O)c3cccc(F)c3)cc2)nc(OC)n1 | . | . | 33 | . | .
O=C(CN(c1ccc(F)cc1)S(=O)(=O)c1ccccc1)N1CCOCC1 | . | . | 29 | . | .
CCCN1CCC(=O)N(CCSc2ccc(Br)cc2)CC1 | . | . | . | 56* | 35*
O=C1c2ccccc2C(Nc2ccc(F)c(Cl)c2)N1c1ccccn1 (centres undefined) | . | 4.7µM* | 31 | -14 | -11
O=C1NC(c2ccc(Br)cc2)Nc2sc3c(c21)CCC3 (centres undefined) | 5% | 19% | -2 | 23 | 15
COc1ccccc1NC(=O)CSc1nnc2ccccn12 | 17% | 42% | 123 | . | .
Cc1ccc(N2CC(C(=O)OCC(=O)c3ccc(C)c([N+](=O)[O-])c3)CC2=O)cc1 (centres undefined) | 23% | 14% | -10 | . | .
Cc1nc(C)n(CCNS(=O)(=O)c2ccc(C)c(C)c2)n1 | 0% | ? | 17 | -3 | -9
O=C(Nc1cccc(S(=O)(=O)NC2=NCCCCC2)c1)c1cc(-c2ccncc2)nc2ccccc12 | ? | 12µM* | -16 | -3 | 8
O=C1NC[C@H](Cc2ccccc2)N(CC2CCN(CCC34CC5CC(CC(C5)C3)C4)CC2)C1=O | . | . | -37 | . | .
COc1ccc(C(=O)N/N=C/C(Br)=C/c2ccccc2)cc1 | ? | -20% | -65* | 60* | 31*
CCOC(=O)c1c(O)c(Cl)c(C)[nH]c1=O | 2% | ? | 17 | 45 | 4
Cc1cc(C(=O)COC(=O)c2ccc(O)cc2)c(C)n1-c1ccccc1F | 295% | i | -17 | 107* | 42*
CCOc1ccccc1NC(=O)N1CCCC(c2nc(-c3ccc(C)o3)no2)C1 (centres undefined) | 21% | 18% | 11 | -9 | -2
CC1CC(C)CC(C)C(O)C(C#N)=CC=CCC(C2CCCC2C(=O)O)OC(=O)CC(O)C(C)C1 (centres undefined) | . | . | -97* | . | .
CC1=Nc2ccc3ccccc3c2C1(C)C | -7% | -10% | ? | -16 | 8
CCC(=O)Nc1sc2c(c1C#N)CCCCC2 | 58% | . | -2 | 72* | 36*
SMILES | Pf growth 48h | Pf growth 96h | HCMV antiviral | Shiga toxin inh | Cycloheximide cs
O=C(CCCc1ccccc1)NCCCc1ccccc1 | 7% | -11% | -15 | -3 | -2
Cc1ccc(CSc2ncnc3onc(C)c23)cc1 | ? | ? | ? | 7 | 1
Cc1nn(C)c(C(=O)N2CCN(C(=O)c3ccco3)CC2)c1Br | 6% | 37% | -8 | 1 | 2
O=[N+]([O-])c1ccc(O)c(-c2nn[nH]n2)c1 | 21% | . | 43 | 53* | 37*
COc1ccc2cc(C3CC(c4ccco4)=NN3C(=O)CCC(=O)O)c(Cl)nc2c1 (centres undefined) | 21% | ? | ? | 10 | -1
O=[N+]([O-])c1ccc(NC(=S)N/C(=N/CS(=O)(=O)c2ccccc2)c2ccccc2)cc1 | -30% | ? | 14 | 56* | 28*
CCOC(=O)N1CCN(C(=O)C2CCCN(S(=O)(=O)c3ccc(F)cc3)C2)CC1 (centres undefined) | -9% | -18% | ? | 9 | -1
Cc1cc(C)c(NC(=O)C2CCN(c3nc4ccccc4[nH]3)CC2)c(C)c1 | . | . | + | . | .
